# Active and inactive are the calls of the source. Unless noted, the rule behind the calls is not given here.
# Legend:
# [1] = blood-stage malaria parasite viability loss – strain 3D7, DAPI fluorescence, 100 nL, primary screen (AID 1184);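 note: parasites grown inside human red blood cells in medium with human serum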; conditions: P. falciparum 3D7 growth, 3 d, higher = more signal
# [2] = target: Homeobox protein Hox-A13 (Mus musculus) (UniProt Q62424); experiment: disruptors of Hoxa13 oligonucleotide interaction – biochemical, fluorescence polarization, labeled oligonucleotide, primary screen (AID 1185); conditions: Hoxa13:DNA binding, 15 min, higher = more signal, called active from +8 up or from −8 down
# [3] = blockers of DNA damage checkpoint Chk1 activation – imaging, HeLa, hydroxyurea, phospho-Chk1 antibody, percent positive cells, primary screen (AID 1186); conditions: hydroxyurea-induced phospho-Chk1 immunofluorescence imaging, higher = more signal
# [4] = blockers of DNA damage checkpoint Chk1 activation – imaging, HeLa, hydroxyurea, phospho-Chk1 nuclear intensity, primary screen (AID 1187); conditions: hydroxyurea-induced phospho-Chk1 immunofluorescence imaging, higher = more signal; note: test concentration not given here
# Chain of Homeobox protein Hox-A13 (Mus musculus) (Q62424 whole entry, looked up): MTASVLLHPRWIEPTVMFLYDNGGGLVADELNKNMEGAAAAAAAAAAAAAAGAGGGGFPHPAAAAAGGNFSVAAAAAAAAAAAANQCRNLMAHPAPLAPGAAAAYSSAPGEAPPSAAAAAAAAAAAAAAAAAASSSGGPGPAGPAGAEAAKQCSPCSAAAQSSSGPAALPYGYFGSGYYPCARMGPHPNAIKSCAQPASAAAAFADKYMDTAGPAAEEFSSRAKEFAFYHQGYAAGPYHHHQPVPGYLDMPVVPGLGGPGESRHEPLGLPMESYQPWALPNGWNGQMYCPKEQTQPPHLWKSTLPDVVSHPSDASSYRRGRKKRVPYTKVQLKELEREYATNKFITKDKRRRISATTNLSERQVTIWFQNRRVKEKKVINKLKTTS
Structure (SMILES),z-score [1],z-score [2],z-score [3],z-score [4]
C=CCN1C(=O)[C@@]2(O[C@@H](CCn3cc(CCO)nn3)[C@H]([Si](C)(C)c3ccc(OC)cc3)[C@H]2C)c2cc(N3C(=O)c4cccc5cccc3c45)ccc21,-2.85,-5.26 (inactive),-1.11 (inactive),-0.144 (inactive)
CCCCCN1CC=CC23O[C@@H]4/C=C\CCC(C)OC(=O)C4[C@H]2C(=O)N(CCO)[C@@H]3C1=O (stereo partly specified),-1.41,-3.89 (inactive),-0.174 (inactive),0.125 (inactive)
[N-]=[N+]=NCc1ccccc1C[C@@]1(C(=O)NCc2ccccc2)N=C(c2ccc(OCCCO)cc2)O[C@@H]1c1ccccc1,-2.15,0.77 (inactive),-1.01 (inactive),-1.39 (inactive)
CC(=O)NCCCC[C@@H]1NC(=O)[C@@H]2C[C@H](C(=O)O)[C@H](c3cccc(OCCO)c3)N2C1=O,-0.313,0.294 (inactive),-0.0079 (inactive),0.165 (inactive)
C=CCC1(CC=C)C[C@H]2CO[C@H](c3ccc(OC)cc3)N2C1=O,-0.682,-0.41 (inactive),-0.063 (inactive),0.989 (inactive)
O=C1c2ccccc2[C@@]2(Cc3ccccc3N(CC(F)(F)F)C2=O)[C@H](c2ccc(CO)cc2)N1Cc1ccccc1C(F)(F)F,0.226,-0.0255 (inactive),-0.563 (inactive),-0.816 (inactive)
COc1ccc(/C=C/C(=O)c2cccc(OCC(=O)OC(C)(C)C)c2)cc1,-0.732,-3.31 (inactive),-0.0499 (inactive),0.373 (inactive)
CC(C)C(CO)N1C(=O)[C@@H]2C3C(=O)OCCC/C=C\[C@H]3OC23C=CCN(C(C)C)C(=O)[C@@H]13 (stereo partly specified),0.0709,-4.01 (inactive),-1.29 (inactive),-1.14 (inactive)
O=C1O[C@H](c2ccccc2)[C@H](c2ccccc2)N2[C@H]1[C@@H](C(=O)NC[C@H](O)c1ccccc1)[C@]1(C(=O)Nc3ccc(C#CC4(O)CCCCCC4)cc31)[C@H]2c1ccc(O)cc1,0.097,-1.84 (inactive),0.104 (inactive),0.572 (inactive)
C=CC[C@@]1(C(=O)NCc2ccccc2)N=C(c2ccc(OCCCO)cc2)O[C@@H]1c1ccccc1,-2.24,-6.13 (inactive),-0.762 (inactive),-0.974 (inactive)
COc1ccc(C#Cc2ccc3c(c2)[C@]2(C(=O)N3)[C@H](c3ccc(O)cc3)N3[C@H](c4ccccc4)[C@H](c4ccccc4)OC(=O)[C@H]3[C@@H]2C(N)=O)cc1,-1.17,-0.123 (inactive),0.186 (inactive),0.381 (inactive)
COCCOC(=O)N1C(=O)[C@@]2(c3cc(C#CCCO)ccc31)[C@H](c1ccccc1OCCO)N1[C@H](c3ccccc3)[C@H](c3ccccc3)OC(=O)[C@H]1[C@@H]2C(=O)NC[C@H](O)c1ccccc1,-2.08,-0.117 (inactive),-0.29 (inactive),-0.429 (inactive)
COCCOC(=O)N1C(=O)[C@@]2(c3cc(C#CC4(O)CCCCCC4)ccc31)[C@H](c1ccccc1OCCO)N1[C@H](c3ccccc3)[C@H](c3ccccc3)OC(=O)[C@H]1[C@@H]2C(=O)Nc1nc2ccccc2s1,-1.67,4.08 (inactive),-0.201 (inactive),-0.38 (inactive)
C=CCN1C(=O)[C@@]2(O[C@@H](CCO)[C@H]([Si](C)(C)c3ccc(OC)cc3)[C@H]2C)c2cc(N(C=O)c3ccccc3)ccc21,-2.56,-3.62 (inactive),-1.21 (inactive),-0.407 (inactive)
COC(=O)C1=CC(c2ccc(CO)cc2)=CC(c2cccs2)N(C)C=C1C(=O)OC (stereo unspecified),-1.75,-6.41 (inactive),-0.261 (inactive),-0.22 (inactive)
CC(C)(C)OC(=O)CC[C@@]1(C(=O)NCc2ccccc2)N=C(c2ccc(OCCCO)cc2)O[C@@H]1c1ccccc1CN=[N+]=[N-],-2.72,-0.088 (inactive),-0.763 (inactive),-0.84 (inactive)
CC(C)(C)OC(=O)CC[C@@]12N=C(c3ccc(OCCCO)cc3)O[C@@H]1c1ccccc1CN(Cc1ccccc1)C2=O,-2.3,-1.33 (inactive),-0.543 (inactive),0.0228 (inactive)
[N-]=[N+]=Nc1ccccc1[C@H]1OC(c2ccc(OCCCO)cc2)=N[C@@]1(Cc1ccccc1)C(N)=O,-1.96,-3.95 (inactive),-0.313 (inactive),-0.179 (inactive)
C=CCN1C(=O)[C@]2(O[C@H](CCn3cc([C@H](O)c4ccccc4)nn3)[C@@H]([Si](C)(C)c3ccc(OC)cc3)[C@@H]2C)c2cc(N3CCOC3=O)ccc21,-2.91,-4.64 (inactive),-1.73 (inactive),-1.22 (inactive)
Cc1ccc(S[C@]2(C(=O)NC3CC3)CC(=O)N(Cc3ccccc3C(F)(F)F)[C@@H]2c2ccc(CO)cc2I)cc1,-0.215,-1 (inactive),0.104 (inactive),0.576 (inactive)

Structure (SMILES),z-score [1],z-score [2],z-score [3],z-score [4]
CCCCCN1CC=CC23O[C@@H]4/C=C\CCC(C)OC(=O)C4[C@H]2C(=O)N(CCCO)[C@@H]3C1=O (stereo partly specified),-0.186,-3.86 (inactive),-0.183 (inactive),0.0885 (inactive)
COCCCNC(=O)[C@@]1(CCS(=O)(=O)c2ccccc2)N=C(c2ccc(OCCCO)cc2)O[C@H]1c1ccccc1CN=[N+]=[N-],-2.68,-1.88 (inactive),-1.07 (inactive),-1.61 (inactive)
O=C(NCc1ccccc1)[C@@H]1c2ccccc2C(=O)N(Cc2ccccc2Cl)[C@H]1c1ccc(CO)cc1,0.187,-0.497 (inactive),-0.0434 (inactive),0.206 (inactive)
CC(C)(C)OC(=O)CC[C@]1(C(=O)NCc2ccccc2)N=C(c2ccc(OCCCO)cc2)O[C@H]1c1ccccc1N=[N+]=[N-],-2.16,-0.908 (inactive),-0.328 (inactive),0.252 (inactive)
Cc1ccc(S[C@]2(C(=O)NCC(C)C)CC(=O)N(C(C)C)[C@@H]2c2ccc(CO)cc2)cc1,-1.79,1.8 (inactive),-0.273 (inactive),-0.0385 (inactive)
O=C(O)[C@H]1C[C@H]2C(=O)N[C@@H](Cc3ccccc3)C(=O)N2[C@H]1c1ccc(O)cc1,-0.453,-2.68 (inactive),-0.119 (inactive),-0.18 (inactive)
COc1ccc([Si](C)(C)[C@@H]2[C@@H](CCn3cc(CCO)nn3)O[C@]3(C(=O)N(Cc4ccc(N5C(=O)c6cccc7cccc5c67)cc4)c4ccccc43)[C@H]2C)cc1,-2.41,-1.56 (inactive),-1.02 (inactive),-0.956 (inactive)
C=C(/C(=C/C[C@H](OC(C)=O)c1cccc(OCCO)c1)c1cc(C(=O)OC)ccc1OC)C(C)C,-1.79,-4.34 (inactive),0.209 (inactive),0.641 (inactive)
CCCCC(=C=CC[C@@H](O)c1ccc(OCCO)cc1)C[C@@H](O)c1cc(Cl)cc(Cl)c1O,-2.87,-3.4 (inactive),-0.806 (inactive),-0.578 (inactive)
CCCNC(=O)[C@@H]1c2ccccc2C(=O)N(Cc2cc(C(F)(F)F)cc(C(F)(F)F)c2)[C@H]1c1ccc(CO)cc1,-1.64,-1.94 (inactive),-0.319 (inactive),0.0789 (inactive)
CC(C)(C)OC(=O)CC[C@]1(C(=O)NCc2ccccc2)COC(c2ccc(OCCCO)cc2)=N1,-0.561,-5.02 (inactive),0.0879 (inactive),0.166 (inactive)
CC(C)CNC(=O)[C@@H]1c2ccccc2C(=O)N(Cc2ccc(OC(F)(F)F)cc2)[C@H]1c1ccc(CO)cc1,-0.192,-2.67 (inactive),-0.919 (inactive),-1.36 (inactive)
C=CCNC(=O)[C@H]1[C@@H]2C(=O)O[C@@H](c3ccccc3)[C@@H](c3ccccc3)N2[C@@H](c2ccc(OCCO)cc2)[C@]12C(=O)Nc1ccc(C#CCCO)cc12,-0.739,-3.71 (inactive),-0.229 (inactive),-0.205 (inactive)
COC(=O)C(CC#Cc1ccc2c(c1)[C@]1(C(=O)N2)[C@H](c2ccccc2OCCO)N2[C@H](c3ccccc3)[C@H](c3ccccc3)OC(=O)[C@H]2[C@@H]1C(=O)N1CCCCCCC1)C(=O)OC,-2.2,3.62 (inactive),0.114 (inactive),0.72 (inactive)
COC(=O)c1c(CC[C@@H](CO)NC(=O)Nc2ccc(OC)cc2)oc(C(=O)Cc2ccccc2)c1C(=O)OC,-0.83,-4.5 (inactive),0.0211 (inactive),0.406 (inactive)
CC(C)C(=C=CC[C@@H](O)c1ccc(CO)o1)CCO,-0.0113,-3.45 (inactive),-0.969 (inactive),-0.763 (inactive)
CCCCCCC#C[Si](O[C@H](c1ccccc1)c1cn(Cc2ccccc2)nn1)(C(C)C)C(C)C,-0.934,1.18 (inactive),-0.766 (inactive),-0.601 (inactive)
CC(C)CCC[C@@H](C)[C@H]1CC[C@@]2(C)C3=C(CC[C@]12C)[C@@]1(C)CC[C@H](OC(=O)CCl)C(C)(C)C1CC3 (stereo partly specified),-0.0992,-0.128 (inactive),-0.199 (inactive),-0.281 (inactive)
CC(C)C[C@@H]1NC(=O)[C@@]23C(=O)N[C@@H](Cc4ccccc4)C2[C@H](C)[C@@]2(C)O[C@H]2C3/C=C/C/C=C\CNC(=O)[C@H](Cc2ccccc2)NC1=O (stereo partly specified),-1.46,-5.15 (inactive),0.03 (inactive),0.356 (inactive)

# Source: PubChem BioAssay
